Results from PubChem BioAssay (NCI).
Several values for one entry are separate records, joined by “and”; a condition that tells them apart may be missing. Equal entries are not always repeated. This is part of a sample that, as a whole, favours compounds with a hit. Of some 83,000 tested, about 20% had one in any assay.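 Testing used 96-well plates and a 48-hour single-concentration exposure. Example: -40 means 40% of the starting cells died.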 Activity calls are given as the source filed them. The calls were made as follows: active = growth percent below 10; inactive = the rest.

Test system: MDA-MB-468 breast
Assay: NCI-60 one-dose screen, 48 h (100 = growth as untreated, 0 = no growth, -100 = all killed)
Details: 10 µM unless noted

| Structure (SMILES) | growth |
| --- | --- |
| COc1ccc2nc(NC(=O)/C(=C/c3cc(OC)c(OC)c(OC)c3)c3ccc(OC)c(OC)c3)sc2c1 | 109% (inactive) |
| CCNc1ccc(-c2nc3ccccc3n3cccc23)cc1 | 2.19% (active) |
| COc1ccc(S(=O)(=O)NC2c3ccccc3CC2O)cc1OC (configuration not stated) | 111% (inactive) |
| Brc1ccc2[nH]cc(-c3nc(-c4c[nH]c5ncccc45)cs3)c2c1 | 43.6% (inactive) |
| CC[C@H](CC[C@@H](C)[C@H]1CC[C@H]2[C@@H]3CC(=O)C4=CC(=O)/C(=C/c5ccc([N+](=O)[O-])cc5)C[C@]4(C)[C@H]3CC[C@]12C)C(C)C | 104% (inactive) |
| COC(=O)/C(CCC=C(C)C)=C1\[C@@H](OC(C)=O)C[C@@]2(C)[C@H]1C[C@@H](O)[C@H]1[C@@]3(C)CC[C@H](NCc4ccccc4)[C@@H](C)[C@@H]3CC[C@@]12C | 76.8% (inactive) |
| S=CN1CCCCC1 | 93% (inactive) |
| O=C(Nc1ncc(Cc2cc(C(F)(F)F)ccc2Cl)s1)C(=S)N1CCOCC1 | 84.3% (inactive) |
| O=C(C1=Cc2cc3ccccc3n2Cc2cnnn21)c1ccc(F)cc1 | 99.4% (inactive) |
| COc1cc(C(=O)/C=C/c2c(C)n([O-])c3ccc(C(F)(F)F)cc3[n+]2=O)cc(OC)c1OC | 36.8% (inactive) |
| N=C(N)c1ccc(-c2ccc(-c3ccc(F)cc3)s2)cc1 | -90.7% (active) |
| O=C(CN1CCN(c2ccc(Cl)cc2)CC1)N1CCN(c2nnc(-c3ccc(Cl)cc3)c(-c3ccc(Cl)cc3)n2)CC1 | 87.5% (inactive) |
| CN(Cc1ccccc1)c1ccc(SC#N)cc1 | 84.2% (inactive) |
| CCC1(/C=N/NC(N)=S)NC(=O)NC1=O (configuration not stated) | 106% (inactive) |
| CCCCCn1c(=N)n(CC(O)COc2cccc(C)c2)c2ccccc21 (configuration not stated) | -3.97% (active) |
| COc1cc(Cn2cc(F)c(=O)[nH]c2=O)cc(OC)c1 | 106% [50 µM] (inactive) |
| Cc1ccc(NC(=O)c2ccc(CN3CCN(C)CC3)cc2)cc1Nc1nccc(-c2cccnc2)n1 | 70.9% (inactive) and 73.4% (inactive) |
| O=C(O)CCCc1cnc2c3sccc3nc(SCc3c(Cl)cccc3Cl)n12 | 60.9% (inactive) |
| Cc1c(CC(=S)N2CCOCC2)nnn1-c1cccc(C(F)(F)F)c1 | 117% (inactive) |

| Structure (SMILES) | growth |
| --- | --- |
| CC(C)C1=NOC(=O)C1=Cc1cn(-c2ccccc2)nc1-c1ccc(F)cc1 | 73.4% (inactive) |
| CC(C)Cn1cnc2c(=O)[nH]c(N)nc21 | 91.6% (inactive) |
| Nc1c(C(=O)Nc2cccc3ncccc23)sc2nc3c(cc12)C(=O)CCC3 | 12.4% (inactive) |
| CN=C(NC)N/N=C(C)\C=N\NC(=NC)NC | 121% (inactive) |
| CCN(CC)CCCC(C)N=c1cc(Nc2cc(=NC(C)CCCN(CC)CC)c3cc(OC)ccc3o2)oc2ccc(OC)cc12 (configuration not stated) | -76.8% (active) |
| Cc1ccc(NC(=O)NC(=O)CSc2nc3ccccc3nc2C)cc1 | 19.6% (inactive) |
| O=C(CCCCC[P+](c1ccccc1)(c1ccccc1)c1ccccc1)NC(COC(=O)C(Cl)Cl)(COC(=O)C(Cl)Cl)COC(=O)C(Cl)Cl | 84.4% (inactive) |
| CCN1CCN(c2ccc(NC(=O)Nc3nc4ccc(-c5ccccc5OC)cc4s3)cc2)CC1 | -76.7% (active) |
| N#Cc1c(N)sc(=S)c2c1CCCC2 | 110% (inactive) |
| Nc1cc(Br)c(-c2nn3c(CCC(=O)c4nc5ccccc5[nH]4)nnc3s2)c(Br)c1 | 91.8% (inactive) |
| C/C=C(/C(=C/C)c1ccc(O)cc1)c1ccc(O)cc1 | -15.5% (active) |
| COc1cc(-c2ccc(NC(=O)CC(C)=O)c(OC)c2)ccc1NC(=O)CC(C)=O | 109% (inactive) |
| Nc1n[nH]c2ccc([C@@H]3Nc4ccc5cn[nH]c5c4[C@H]4C5CCC(C5)[C@@H]34)cc12 (some centres not stated) | -6.84% (active) |
| CCCCCc1c(C)[nH]c(/C=c2\[nH]/c(=C3/C=c4ccccc4=N3)cc2OC)c1C | -63.8% (active) |
| C=C1SC(=Nc2ccccc2Cl)N(C(=O)c2sc3ccccc3c2Cl)C1(C)C | 50% (inactive) |
| N#Cc1ccc(C(=O)CSc2nc(Nc3ccc(S(N)(=O)=O)cc3)c3ccccc3n2)cc1 | 105% (inactive) |
| CC1(C)O[C@H]2OC3CCC(=O)CC3(O)[C@H]2O1 (some centres not stated) | 98.5% (inactive) |
| C=C(C)[C@@H]1CC[C@]2(C(=O)OCCOCCOCC[P+](c3ccccc3)(c3ccccc3)c3ccccc3)CC[C@]3(C)[C@H](CC[C@@H]4[C@@]5(C)CC[C@H](OC(C)=O)C(C)(C)[C@@H]5CC[C@]43C)[C@@H]12 | -76.5% (active) |
